Hit rate of the full screen: of about 350,000 compounds, about 1,300 (0.37%) were called active. Only a selection was taken, and actives are over-represented in it overall. A number with no mark means an inactive call.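 How the source made its calls: active means mean added fluorescence quench of at least 8% versus neutral control, with both replicates also reaching 8%; inconclusive means only one of the mean or replicate conditions met; inactive means mean below 8% and not both replicates reaching 8%.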
Experiment: F508del CFTR correction, initial screen, CFBE line, single point (AID 720511);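 further: cells transiently co-express mutant CFTR-F508del with the halide-sensitive YFP; corrector assay measuring rescue of mutant channel to the surface after 24 h compound exposure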
Conditions: CFBE cells, YFP halide quenching, at 7.58 µM, active compounds read high, % fluorescence drop versus neutral controls, stimulated with forskolin plus potentiator P3

Row | Structure (SMILES) | activity (quench increase)
1 | COc1cccc(-c2cnc3c(NC(C)=O)cc(-c4cccc(NC(C)=O)c4)cn23)c1 | -0.356%
2 | C[C@H](CO)N1C[C@H](C)[C@@H](CN(C)Cc2ccc(Cl)c(Cl)c2)Oc2ccc(NC(=O)Nc3ccc(C(F)(F)F)cc3)cc2CC1=O | 12.6% (active)
3 | Cc1cccc(S(=O)(=O)N2C[C@@H]3[C@H](c4ccccc42)[C@H](CO)N3CC2CCOCC2)c1 | -1%
4 | CS(=O)(=O)N1C[C@@H](O)COC[C@@H]2O[C@H](CC(=O)NC3Cc4ccccc4C3)CC[C@H]21 | -1.79%
5 | CC1(C(=O)NCc2ccco2)Cc2c(-c3ccc4c(c3)OCO4)ccnc2O1 (stereo unspecified) | 8.09% (active)
6 | Cc1cc2oc(=O)cc(-c3ccccc3)c2c(C)c1-c1ccc(OC(F)(F)F)cc1 | 1.07%
7 | C[C@@H]1CN([C@H](C)CO)C(=O)c2cccc(NC(=O)Nc3cccc4ccccc34)c2O[C@@H]1CN(C)C(=O)Nc1ccc(F)cc1 | 1.61%
8 | C[C@H](CO)N1C[C@H](C)[C@H](CN(C)C(=O)c2cccnc2)Oc2ncc(C3=CCCC3)cc2C1=O | -0.608%
9 | COc1ccccc1-n1c(CNC(=O)c2ccccc2)nnc1SCC(=O)Nc1nnc(C)s1 | 2.1%
10 | COc1ccc2c3c([nH]c2c1)[C@H](CO)N(C(=O)c1ccccc1)CC31CN(C(=O)Nc2cccc(F)c2)C1 | 0.989%
11 | O=C(NCCC1CCCCN1S(=O)(=O)c1ccc(F)cc1)C(=O)NC1CC1 (stereo unspecified) | 3.1%
12 | COc1cc(C#Cc2ccc3cc(CCCO)oc(=O)c3c2)cc(OC)c1 | 9.06% (active)
13 | CCOc1ccc(-c2cc(C(=O)N/N=C/c3ccc(O)cc3)c3ccccc3n2)cc1 | 12.2% (active)
14 | CCS(=O)(=O)N1CC(=O)N2[C@H](CO)[C@@H](c3ccc(C#Cc4cccc(F)c4)cc3)[C@@H]2C1 | 7.13%
15 | O=C(C[C@@H]1C=C[C@@H](NS(=O)(=O)c2ccccc2)[C@@H](CO)O1)NCc1ccccc1F | -1.3%
16 | COCC(=O)N(C)C[C@@H]1Oc2ncc(C#C[C@H](C)O)cc2C(=O)N([C@@H](C)CO)C[C@@H]1C | 1.42%
17 | Oc1ccc(/C=N/Nc2nc(-c3ccccc3F)nc3ccccc23)c(O)c1 | 12.3% (active)
18 | CCC(=O)N1C[C@@H](C)[C@@H](OC)CN(C)C(=O)c2ccc(NC(=O)Nc3ccccc3)cc2OC[C@H]1C | -0.0305%

Row | Structure (SMILES) | activity (quench increase)
19 | O=C(C[C@@H]1C=C[C@H](NC(=O)Nc2ccc3c(c2)OCO3)[C@H](CO)O1)NCc1ccccc1 | 4.6%
20 | CN(CC(=O)Nc1ccccc1Cl)C(=O)COc1cccc2c1OC(C)(C)C2 | -5.27%
21 | CC(C)(C)C(=O)OCc1nc(-c2ccc(O)c(O)c2)cs1 | 8.8% (active)
22 | NS(=O)(=O)c1ccc(NC(=S)Nc2ccc(Br)c(Cl)c2)cc1 | 1.17%
23 | CCCN(C)C[C@@H]1Oc2ncc(-c3ccccc3F)cc2C(=O)N([C@@H](C)CO)C[C@@H]1C | -1.56%
24 | COc1ccc2c3c(n(C)c2c1)[C@@H](CO)N(Cc1ccncc1)CC31CN(C(=O)Nc2cccc(F)c2)C1 | -1.9%
25 | CCOc1ccccc1CNS(=O)(=O)c1cc(-c2cc(C)no2)ccc1C | -0.998%
26 | CCC1CCC2(CC1)NC(=O)N(CC(=O)Nc1ccc(OC)cc1)C2=O (stereo unspecified) | 4.71%
27 | O=C(C[C@H]1C[C@@H]2c3cc(NC(=O)CC4CC4)ccc3O[C@@H]2[C@H](CO)O1)NCc1ccccn1 | -1.26%
28 | CN1C(=O)c2cccc3c(N)ccc(c23)C1=O | 23.7% (active)
29 | Cc1c(C(=O)NC(C)C2CC3CCC2C3)cccc1[N+](=O)[O-] (stereo unspecified) | -0.675%
30 | C[C@@H]1CN([C@@H](C)CO)S(=O)(=O)c2ccc(C#Cc3ccccc3)cc2O[C@@H]1CN(C)C(=O)Nc1ccccc1 | 3.03%
31 | Cc1c(CCC(=O)O)c(=O)oc2cc(OCc3ccc(Br)cc3)ccc12 | 0.947%
32 | COc1ccccc1-n1ccnc1SCC(=O)NC(C)(C)C | 0.912%
33 | CCOC(=O)N1CCN(S(=O)(=O)c2ccc(Br)cc2)CC1 | -1.86%
34 | Cc1noc(C)c1NC(=O)N(C)C[C@H]1OCCCC[C@@H](C)Oc2ccc(NC(=O)NC(C)C)cc2C(=O)N([C@H](C)CO)C[C@@H]1C | 1.72%
35 | Cc1nnc(NC(=O)CSc2nccn2-c2cccc(C)c2C)s1 | 8.52% (active)
36 | COc1ccc(C#Cc2ccc3c(c2)O[C@@H](CN(C)C(=O)Nc2cccc(OC)c2)[C@H](C)CN([C@H](C)CO)S3(=O)=O)cc1 | 9.4% (active)

Reference: PubChem BioAssay AID720511 (Broad Institute, 2013)
